Results published in PubChem BioAssay (NCI).
Compounds without any hit were thinned out: in the full panel of roughly 83,000, 20% have a hit.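 Single-concentration screen, 48 h exposure, 96-well plates. Endpoint: percent growth. Below 10 = active.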 A number with no mark means an inactive call. Activity calls are given as the source filed them.

How the values were obtained:
Assay in all cases: NCI-60 one-dose screen, 48 h (100 = growth as untreated, 0 = no growth, -100 = all killed)
Settings in all cases: 10 µM unless noted
EKVX NSCLC = test system: EKVX NSCLC
SN12C renal = test system: SN12C renal
UO-31 renal = test system: UO-31 renal
TK-10 renal = test system: TK-10 renal
ACHN renal = test system: ACHN renal
CAKI-1 renal = test system: CAKI-1 renal
A498 renal = test system: A498 renal
CCRF-CEM leukemia = test system: CCRF-CEM leukemia
MOLT-4 leukemia = test system: MOLT-4 leukemia
SR leukemia = test system: SR leukemia
RPMI-8226 leukemia = test system: RPMI-8226 leukemia
OVCAR-5 ovarian = test system: OVCAR-5 ovarian
OVCAR-4 ovarian = test system: OVCAR-4 ovarian
SK-OV-3 ovarian = test system: SK-OV-3 ovarian
IGROV1 ovarian = test system: IGROV1 ovarian
OVCAR-3 ovarian = test system: OVCAR-3 ovarian
HS 578T breast = test system: HS 578T breast
NCI/ADR-RES ovarian = test system: NCI/ADR-RES ovarian
OVCAR-8 ovarian = test system: OVCAR-8 ovarian

| SMILES | growth (EKVX NSCLC) | growth (SN12C renal) | growth (UO-31 renal) | growth (TK-10 renal) | growth (ACHN renal) | growth (CAKI-1 renal) | growth (A498 renal) | growth (CCRF-CEM leukemia) | growth (MOLT-4 leukemia) | growth (SR leukemia) | growth (RPMI-8226 leukemia) | growth (OVCAR-5 ovarian) | growth (OVCAR-4 ovarian) | growth (SK-OV-3 ovarian) | growth (IGROV1 ovarian) | growth (OVCAR-3 ovarian) | growth (HS 578T breast) | growth (NCI/ADR-RES ovarian) | growth (OVCAR-8 ovarian) |
| --- | --- | --- | --- | --- | --- | --- | --- | --- | --- | --- | --- | --- | --- | --- | --- | --- | --- | --- | --- |
| CN(C)c1ccc(C2(Cl)c3ccccc3N(C)c3ccccc32)cc1 | 47.8% | 19.1% | 71.8% | 64.3% | 55.6% | 81.2% | 77.2% | 27.7% | 49.7% | 25.4% | 21.1% | 91.7% | 59.5% | 77.6% | 46.5% | 35.8% | 71.7% | 94.6% | – |
| O=C1NN(C(=O)c2ccccc2)C(c2ccc(Cl)c(Cl)c2)=C/C1=C\c1ccccc1[N+](=O)[O-] | 32% [6.75 µM] | 30.7% [6.75 µM] | -3.12% [6.75 µM] (active) | 42.1% [6.75 µM] | 24% [6.75 µM] | 24.1% [6.75 µM] | -10.9% [6.75 µM] (active) | 17.4% [6.75 µM] | – | 6.01% [6.75 µM] (active) | 2.27% [6.75 µM] (active) | -18.6% [6.75 µM] (active) | 12.2% [6.75 µM] | 37.1% [6.75 µM] | 19.3% [6.75 µM] | 15.9% [6.75 µM] | 30.8% [6.75 µM] | 17.7% [6.75 µM] | 30.3% [6.75 µM] |
| COc1ccc(-c2conc2-n2nc(-c3ccccc3)nc2-c2ccccc2)cc1 | 101% | 101% | 73.2% | 137% | – | 83.8% | 120% | 106% | 99.1% | 76.2% | 106% | 104% | 104% | 107% | 101% | 131% | 111% | 99.1% | 110% |
| CN(C)CCNC(=O)n1cc(-c2ccncc2)c(-c2cc(O)cc(Cl)c2)n1 | 107% | 91.9% | 104% | 92.6% | 80.6% | 109% | 82.2% | 88% | 86.4% | 29.6% | – | 106% | 118% | 90.8% | 107% | 109% | 93.3% | 100% | – |
| COc1ccc(-c2cc(-c3cc4ccccc4oc3=O)n(-c3ccccc3)n2)cc1 | 67.5% | 67% | – | 141% | 73.2% | 97.1% | 91.3% | 94.5% | – | – | 86.4% | 91.1% | 13.2% | 76.7% | 14% | 68.2% | 66.4% | 69.5% | – |
| CCn1c(Cc2ccccc2Nc2c(Cl)cccc2Cl)nnc1SCC(=O)Nc1ccccc1C(F)(F)F | 82.8% | 77.1% | 74.8% | 88% | 106% | 87.1% | 64.5% | 108% | 70.2% | 79.8% | 76.4% | 110% | 79% | 96.1% | 79.4% | 99.9% | 94.9% | 87.4% | 92.8% |
| CCOC(=O)C1OC2(CCCC2)OC1C(=O)OCC (stereo not drawn) | 108% | 101% | 83% | 102% | 109% | 102% | 107% | 86.3% | 92.2% | 104% | – | 110% | 118% | 105% | 96.6% | 122% | 105% | 117% | 108% |
| COc1ccc(-n2c(COc3ccc(F)cc3)n[nH]c2=S)cc1 | 107% | 84.4% | 107% | 101% | – | 104% | 108% | 143% | 114% | 120% | – | 110% | 105% | 109% | 96.4% | 103% | 108% | 103% | 112% |
| COc1ccccc1CNCCCN1C(=O)c2ccc3c4c(ccc(c24)C1=O)C(=O)N(CCCCNCCCN)C3=O | 48.1% | -80.2% (active) | 48.3% | 36.7% | – | 94.1% | 87.9% | 2.26% (active) | -21.7% (active) | 11.3% | 10.6% | 69.8% | -90.4% (active) | 56.9% | -25% (active) | -30.4% (active) | 31.5% | 72.6% | -16% (active) |
| CN1C(=O)N(C)C2C1NN=c1s/c(=C\c3ccc(C(F)(F)F)cc3)c(=O)n12 (stereo not drawn) | 45.2% | 41.2% | 49.6% | 55.5% | 44.6% | 29.6% | 18.4% | 11.7% | 37.2% | 16.8% | – | 49.3% | 63.8% | 32.1% | 46.4% | 3.49% (active) | 18.5% | 15.4% | 29.1% |
| CCCCCCCCCCCCCC | 95.2% | – | 98.6% | – | – | – | – | 90.4% | 111% | – | – | 108% | 103% | 104% | 117% | 122% | 106% | 96.9% | – |
| NC(N)=N/N=C/c1cccc(Cl)c1Cl | 69.2% | 90.1% | 66.3% | 88% | 84.2% | 59.1% | 61.6% | 52.7% | 47.6% | – | – | 85% | – | 80% | 86.5% | 72.8% | – | 75.7% | 87.5% |
| Cn1c(=O)c2c(nc(N/N=C/c3ccccc3Cl)n2C)n(C)c1=O | 106% | 99% | 81.5% | 101% | 103% | 97.8% | 170% | 94.5% | 95.7% | – | 111% | 95.7% | 115% | 110% | 102% | 119% | 137% | 97.3% | 98.6% |
| CC(C)c1nc2ccccc2n1CC(=O)N/N=C/c1cccc(O)c1 | 105% | 94.1% | 80.2% | 93.5% | 95.7% | 101% | 88% | 94.9% | 91.9% | 89.7% | – | 108% | 104% | 93.2% | 118% | 109% | 98.3% | 109% | 92.6% |
| c1cc(C2CCCCC2)ccc1-c1cnc2nonc2n1 | 37.3% | 19.5% | 29% | 15.6% | 34.6% | 34.2% | 9.62% (active) | 3.66% (active) | -5.4% (active) | 4.98% (active) | – | 25.7% | 43.9% | 33.5% | 34.8% | 1.51% (active) | 58.1% | -3.11% (active) | 8.93% (active) |
| COC(=O)c1ccc2c(c1)nc(-c1cc3ccccc3[nH]c1=O)n2-c1cc(C(C)(C)C)[nH]n1 | 85.6% | 57.3% | 29.1% | 113% | 78.5% | 67.9% | 59.6% | 30.3% | 18.1% | – | 22% | 96.6% | 86.7% | 105% | 44.7% | 94.5% | 39.3% | 2.6% (active) | 54% |
| Cc1ccncc1NC=O | 101% | 110% | 96.2% | 102% | 115% | 95.8% | 103% | 104% | 108% | 93.8% | 99.9% | 110% | 108% | 110% | 114% | – | 109% | 107% | 104% |
| Cc1cc(N)cc(C)c1-c1c(Br)cc(N)cc1Br | 51.8% | 47.9% | 36.1% | 22.3% | 56.2% | 35% | 27.9% | 8.42% (active) | 35.1% | 9.99% (active) | – | 45.9% | 61.9% | 6.33% (active) | 21% | 1.61% (active) | 34.1% | -1.83% (active) | 31% |
| Cc1ccc(NC(=O)c2sc3nc4c(cc3c2N)C(=O)CCC4)cc1Cl | 86.2% | 119% | 111% | 96.5% | 109% | 85.9% | 97.9% | 104% | 108% | 105% | 105% | 101% | – | 114% | 106% | 113% | 113% | 104% | 103% |
